# PubChem BioAssay (EPA / NIEHS)
# Where “and” joins values, the source holds several entries; their conditions need not be identical. Equal entries are not always repeated. Results filed as inconclusive are left out. Some structures have more than one record in an assay (separate samples or runs), and their calls can disagree. Calls of active or inactive are those of the source. The calls were made as follows, unless noted: active = hit-call score of the fitted dose curve at least 0.9, where 1 is the maximum; inactive = score below 0.9.
# Columns and labels:
# [1] = read-out: Macrophage colony-stimulating factor (MCSF), CSF1 (gene 1435); assay: BSK_IMphg_MCSF: BioMAP Diversity Plus: IMphg Assay for Macrophage colony-stimulating factor (MCSF) Biomarker Activity (AID 2284293); conditions: primary human endothelial cells with macrophages
# Method in brief: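 Co-culture of human venular endothelial cells and macrophages, 24 hours of chemical exposure. M-CSF quantified by ELISA, with parallel SRB total-protein staining for cytotoxicity; activity fitted relative to DMSO.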
# [2] = read-out: Interleukin-10 (IL10), IL10 (gene 3586); assay: BSK_IMphg_IL10: BioMAP Diversity Plus: IMphg Assay for Interleukin-10 (IL10) Biomarker Activity (AID 2284294); conditions: primary human endothelial cells with macrophages
# Method in brief: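 Human venular endothelial cells cocultured with macrophages, dosed 24 h; IL-10 measured by ELISA, activity relative to DMSO. Cytotoxicity assessed in parallel cultures by sulforhodamine B total-protein staining.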
# [3] = BSK_IMphg_SRB.Mphg: Macrophage Viability Assessment in the BioMAP Diversity Plus: IMphg Assay (AID 2284295); conditions: primary human endothelial cells with macrophages
# Method in brief: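 Venular endothelial cells co-cultured with macrophages, read 24 h after dosing. Total protein measured by 0.1% SRB staining after 10% TCA fixation, absorbance at 560 nm. Fitted in positive direction against DMSO baseline.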
# [4] = read-out: Thrombomodulin, THBD (gene 7056); assay: BSK_LPS_Thrombomodulin: BioMAP Diversity Plus: LPS Assay for Thrombomodulin Biomarker Activity (AID 2284296); conditions: primary human HUVEC with PBMC
# Method in brief: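 Human umbilical vein endothelial cells co-cultured with PBMC and stimulated with LPS; cell-surface thrombomodulin measured by ELISA 24 hours after compound. Gain or loss versus DMSO; cytotoxicity checked by SRB staining in parallel cultures.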
# CD69, CD69 (gene 969) = assay: BSK_LPS_CD69: BioMAP Diversity Plus: LPS Assay for CD69 Biomarker Activity (AID 2284303); conditions: primary human HUVEC with PBMC
# Method in brief: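 Human umbilical vein endothelial cells co-cultured with PBMC under LPS stimulation, chemical exposure 24 h; cell-surface CD69 measured by ELISA and fitted in the positive direction versus DMSO.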
# [5] = CCTE_Mundy_HCI_iCellGluta_NOG_NeuriteLength: CCTE's Neurite Outgrowth Assay in iCellGluta cells for Neurite Length, Mundy Lab (AID 2284318; active = hit-call score of the fitted dose curve at least 0.9, where 1 is the maximum)
# Method in brief: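 Automated high-content imaging of betaIII-tubulin (Alexa Fluor-488) and Hoechst-stained cells gave neurite length, normalized to the DMSO baseline.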
# [6] = CCTE_Mundy_HCI_iCellGluta_NOG_NeuronCount: CCTE's Neurite Outgrowth Assay in iCellGluta cells for Neuron Count, Mundy Lab (AID 2284340; active = hit-call score of the fitted dose curve at least 0.9, where 1 is the maximum;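 also: cells fixed about 48 h after compound addition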)
# Method in brief: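 Neuron count read by automated high-content imaging of Hoechst 33342 and betaIII-tubulin/Alexa Fluor-488 labelling in human iPSC glutamatergic neurons. Activity fitted relative to DMSO.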
# [7] = Tanguay_ZF_120hpf_MO24: Oregon State University Tanguay Lab 24 Hour Post-fertilization zebrafish Assay for Mortality (AID 2284389)
# Method in brief: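 Dechorionated wild-type zebrafish embryos, 1 per well, statically exposed from 6 hpf at 28C, 0.64% DMSO final. Mortality scored as binary present/absent at 24 hpf by brightfield microscopy, relative to DMSO.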
# [8] = Tanguay_ZF_120hpf_CRAN: Oregon State University Tanguay Lab 120 Hour Post-fertilization zebrafish Assay for Craniofacial Malformation (AID 2284397)
# Method in brief: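 Dechorionated Tropical 5D wild-type zebrafish embryos, one per well, were statically exposed from 6 to 120 hpf at 28C in 0.64% DMSO, with 5uM trimethyltin chloride as positive control. Craniofacial malformation was scored present/absent by brightfield microscopy, relative to DMSO.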
# [9] = Tanguay_ZF_120hpf_AXIS: Oregon State University Tanguay Lab 120 Hour Post-fertilization zebrafish Assay for Axial Malformation (AID 2284398)
# Method in brief: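 Dechorionated 5D wild-type zebrafish embryos exposed statically, one per well, from 6 to 120 hpf at 28C, 0.64% DMSO. Axial malformation scored as present/absent by brightfield microscopy at 120 hpf; dead embryos not scored.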
# [10] = Tanguay_ZF_120hpf_MORT: Oregon State University Tanguay Lab 120 Hour Post-fertilization zebrafish Assay for Mortality (AID 2284399)
# Method in brief: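 Dechorionated wild-type Tropical 5D zebrafish embryos, one per well from 6 hpf, static exposure to 120 hpf at 28C in sealed dark plates, 0.64% DMSO final. Mortality scored as binary by brightfield at 24 and 120 hpf.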
# [11] = Tanguay_ZF_120hpf_EDEM: Oregon State University Tanguay Lab 120 Hour Post-fertilization zebrafish Assay for Edema Malformation (AID 2284400)
# Method in brief: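 Dechorionated Tropical 5D wild-type embryos, one per well, statically exposed from 6 to 120 hpf at 28C in 0.64% DMSO. Edema scored present/absent by brightfield microscopy at 120 hpf; dead embryos not scored; fit versus DMSO.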
# [12] = Tanguay_ZF_120hpf_ANY: Oregon State University Tanguay Lab 120 Hour Post-fertilization zebrafish Assay for Any Mortality and Malformation (AID 2284404)
# Method in brief: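 Dechorionated Tropical 5D wild-type embryos, one per well from 6 hpf, static exposure in sealed, dark plates at 28C until 120 hpf, 0.64% DMSO final. Brightfield scoring of mortality and malformations as binary presence/absence, pooling 13 morphology endpoints.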
# [13] = CCTE_Padilla_ZF_Score.Craniofacial: CCTE's 144 Hour Post-fertilization zebrafish Assay Score for Craniofacial Malformation, Padilla Lab (AID 2284405)
# Method in brief: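 Wild-type zebrafish embryos (with chorions), one per well in 10% Hanks', were dosed at 6–8 hpf in sealed plates and kept at 26C. They were rinsed at 5 dpf. At 6 dpf two blinded assessors scored craniofacial malformations by brightfield stereomicroscopy.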
# TTR (gene 7276) = assay: CCTE_GLTED_hTTR_0.5uM: CCTE's human Transthyretin (hTTR) Inhibition Assay, with 0.5uM TTR, Great Lakes Toxicology and Ecology Division (GLTED) Lab (AID 2284320)
# Method in brief: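 Cell-free displacement assay in which human TTR at 0.5 uM was incubated with test chemical for 2 h. Displacement of the ANSA probe was read by fluorescence at 380 nm excitation/475 nm emission. Loss of signal was fitted in the positive direction versus DMSO.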
# IYD (gene 389434) = assay: CCTE_GLTED_hIYD: CCTE's human Iodotyrosine Deiodinase (xIYD) Inhibition Assay, Great Lakes Toxicology and Ecology Division (GLTED) Lab (AID 2284317; active = hit-call score of the fitted dose curve at least 0.9, where 1 is the maximum;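 also: cell-free human IYD enzyme made in baculovirus insect cells; iodide freed from monoiodotyrosine measured by cerium arsenite color change at 420 nm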)
# Method in brief: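 hIYD: baculovirus-expressed human IYD deiodinated monoiodotyrosine for 3 h with test chemical; free iodide was measured by Sandell-Kolthoff absorbance at 420 nm and normalized to MNT and DMSO/NaOH controls.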
# SERPINA7 (gene 6906) = assay: CCTE_GLTED_hTBG: CCTE's human Thyroxine-binding Globulin (TBG) Inhibition Assay, Great Lakes Toxicology and Ecology Division (GLTED) Lab (AID 2284343; active = hit-call score of the fitted dose curve at least 0.9, where 1 is the maximum;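 also: active chemicals lower fluorescence versus DMSO baseline by displacing probe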)
# Method in brief: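 Human TBG incubated 2 h with test chemical; displacement of ANSA probe read by fluorescence, 380 nm excitation/475 nm emission. Loss of signal relative to DMSO.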
smiles,measurement,setting,value
OCCCC(F)(F)C(F)(F)C(F)(F)C(F)(F)C(F)(F)C(F)(F)C(F)(F)C(F)(F)F,AC50,[1],44.4 µM (active) and 42.1 µM (active)
same,AC50,[2],40.8 µM (active) and 32.2 µM (active)
same,AC50,[3],16.7 µM (active) and 30 µM (active)
same,AC50,[4],52.8 µM (active) and 52.3 µM (active)
same,AC50,"CD69, CD69 (gene 969)",22.1 µM (active) and 43.1 µM (active)
same,outcome,[5],inactive
same,outcome,[6],inactive
same,outcome,[7],inactive
same,outcome,[8],inactive
same,outcome,[9],inactive
same,outcome,[10],inactive
same,outcome,[11],inactive
same,outcome,[12],inactive
same,outcome,[13],inactive
O=S(=O)(OCC(F)(F)F)C(F)(F)C(F)(F)C(F)(F)C(F)(F)F,outcome,[1],inactive
same,outcome,[2],inactive
same,outcome,[3],inactive
same,outcome,[4],inactive
same,AC50,"CD69, CD69 (gene 969)",30 µM (active) and 890 nM (active)
same,AC50,TTR (gene 7276),1.4 µM (active)
same,outcome,[7],inactive
same,outcome,[8],inactive
same,outcome,[9],inactive
same,outcome,[10],inactive
same,outcome,[11],inactive
same,outcome,[12],inactive
same,outcome,[13],inactive
C=CC(=O)OCC(F)(F)C(F)(F)C(F)(F)COC(=O)C=C,outcome,[1],inactive
same,AC50,[2],38.3 µM (active) and 41.1 µM (active)
same,AC50,[3],39.4 µM (active)
same,outcome,[3],inactive
same,AC50,[4],8.08 µM (active) and 7.99 µM (active)
same,AC50,"CD69, CD69 (gene 969)",15.9 µM (active) and 10.5 µM (active)
same,AC50,TTR (gene 7276),0.424 µM (active)
same,outcome,[6],inactive
same,AC50,[7],29.3 µM (active)
same,AC50,[8],18.6 µM (active)
same,outcome,[9],inactive
same,AC50,[10],16.3 µM (active)
same,AC50,[11],20.9 µM (active)
same,AC50,[12],5.92 µM (active)
same,outcome,[13],inactive
CCOC(=O)CC(=O)C(F)(F)C(F)(F)F,outcome,[1],inactive
same,outcome,[2],inactive
same,outcome,[3],inactive
same,outcome,[4],inactive
same,outcome,"CD69, CD69 (gene 969)",inactive
same,AC50,TTR (gene 7276),49.8 µM (active)
same,outcome,[7],inactive
same,outcome,[8],inactive
same,outcome,[9],inactive
same,outcome,[10],inactive
same,outcome,[11],inactive
same,outcome,[12],inactive
same,outcome,[13],inactive
NC(=O)C(F)(F)C(F)(F)C(F)(F)C(F)(F)C(N)=O,outcome,[1],inactive
same,outcome,[2],inactive
same,outcome,[3],inactive
same,AC50,[4],598 nM (active)
same,outcome,[4],inactive
same,outcome,"CD69, CD69 (gene 969)",inactive
same,outcome,[5],inactive
same,AC50,TTR (gene 7276),44.1 µM (active)
same,outcome,[6],inactive
same,outcome,[7],inactive
same,outcome,[8],inactive
same,outcome,[9],inactive
same,outcome,[10],inactive
same,outcome,[11],inactive
same,outcome,[12],inactive
same,outcome,[13],inactive
O=C(O)CCC(F)(F)C(F)(F)C(F)(F)C(F)(F)C(F)(F)C(F)(F)C(F)(F)F,outcome,[1],inactive
same,AC50,[2],3.33 µM (active)
same,AC50,[3],4.29 µM (active)
same,outcome,[3],inactive
same,outcome,[4],inactive
same,outcome,"CD69, CD69 (gene 969)",inactive
same,AC50,IYD (gene 389434),160 µM (active)
same,outcome,[5],inactive
same,AC50,TTR (gene 7276),3.34 µM (active)
same,outcome,[6],inactive
same,outcome,[7],inactive
same,outcome,[8],inactive
same,outcome,[9],inactive
same,outcome,[10],inactive
same,outcome,[11],inactive
same,outcome,[12],inactive
same,outcome,[13],inactive
CCc1cc(Cc2cc(CC)c(N)c(CC)c2)cc(CC)c1N,AC50,SERPINA7 (gene 6906),8.5 µM (active)
OCC(O)CC(F)(F)C(F)(F)C(F)(F)C(F)(F)C(F)(F)C(F)(F)C(F)(F)C(F)(F)F (stereo not given),outcome,[1],inactive
same,outcome,[2],inactive
same,outcome,[3],inactive
same,outcome,[4],inactive
same,outcome,"CD69, CD69 (gene 969)",inactive
same,outcome,[7],inactive
same,AC50,[8],6.76 µM (active)
same,AC50,[9],6.61 µM (active)
same,outcome,[10],inactive
same,AC50,[11],5.23 µM (active)
same,AC50,[12],5.14 µM (active)
same,AC50,[13],15.7 µM (active)
CCCCCCCCn1sc(Cl)c(Cl)c1=O,AC50,IYD (gene 389434),100 µM (active)
FC(F)(F)C(F)(F)C(F)(F)CC1CO1 (stereo not given),outcome,[1],inactive
same,outcome,[2],inactive
same,outcome,[3],inactive
same,outcome,[4],inactive
same,outcome,"CD69, CD69 (gene 969)",inactive
same,outcome,[7],inactive
same,outcome,[8],inactive
same,outcome,[9],inactive
same,outcome,[10],inactive
same,outcome,[11],inactive
same,outcome,[12],inactive
same,outcome,[13],inactive
CN(C(=O)C(F)(F)C(F)(F)C(F)(F)F)[Si](C)(C)C,outcome,[1],inactive
same,outcome,[2],inactive
same,outcome,[3],inactive
same,outcome,[4],inactive
same,outcome,"CD69, CD69 (gene 969)",inactive
same,outcome,[7],inactive
same,outcome,[8],inactive
same,outcome,[9],inactive
same,outcome,[10],inactive
same,outcome,[11],inactive
same,outcome,[12],inactive
same,outcome,[13],inactive
COC(F)(C(F)F)C(F)(F)F (stereo not given),outcome,[1],inactive
same,outcome,[2],inactive
same,outcome,[3],inactive
same,outcome,[4],inactive
same,outcome,"CD69, CD69 (gene 969)",inactive
same,outcome,[7],inactive
same,outcome,[8],inactive
same,outcome,[9],inactive
same,outcome,[10],inactive
same,outcome,[11],inactive
same,outcome,[12],inactive
same,outcome,[13],inactive
C=C(C)C(=O)OCC(F)(F)C(F)(F)C(F)(F)C(F)F,outcome,[1],inactive
same,outcome,[2],inactive
same,outcome,[3],inactive
same,outcome,[4],inactive
same,outcome,"CD69, CD69 (gene 969)",inactive
same,AC50,TTR (gene 7276),19 µM (active)
same,outcome,[13],inactive
